Shown are actives, neighbours in structure and some others; about 2.1% of the full set was active somewhere.
NSD2 HMT inh = NSD2 (human) methyltransferase inhibition. 310,000 tested, 0.54% active. O96028. NSD2 peptide methylation, AlphaScreen, 120 min. inhibition, % at 12.5 µM; in the data active = inhibition above about 50%
Target sequence (O96028 whole entry, looked up): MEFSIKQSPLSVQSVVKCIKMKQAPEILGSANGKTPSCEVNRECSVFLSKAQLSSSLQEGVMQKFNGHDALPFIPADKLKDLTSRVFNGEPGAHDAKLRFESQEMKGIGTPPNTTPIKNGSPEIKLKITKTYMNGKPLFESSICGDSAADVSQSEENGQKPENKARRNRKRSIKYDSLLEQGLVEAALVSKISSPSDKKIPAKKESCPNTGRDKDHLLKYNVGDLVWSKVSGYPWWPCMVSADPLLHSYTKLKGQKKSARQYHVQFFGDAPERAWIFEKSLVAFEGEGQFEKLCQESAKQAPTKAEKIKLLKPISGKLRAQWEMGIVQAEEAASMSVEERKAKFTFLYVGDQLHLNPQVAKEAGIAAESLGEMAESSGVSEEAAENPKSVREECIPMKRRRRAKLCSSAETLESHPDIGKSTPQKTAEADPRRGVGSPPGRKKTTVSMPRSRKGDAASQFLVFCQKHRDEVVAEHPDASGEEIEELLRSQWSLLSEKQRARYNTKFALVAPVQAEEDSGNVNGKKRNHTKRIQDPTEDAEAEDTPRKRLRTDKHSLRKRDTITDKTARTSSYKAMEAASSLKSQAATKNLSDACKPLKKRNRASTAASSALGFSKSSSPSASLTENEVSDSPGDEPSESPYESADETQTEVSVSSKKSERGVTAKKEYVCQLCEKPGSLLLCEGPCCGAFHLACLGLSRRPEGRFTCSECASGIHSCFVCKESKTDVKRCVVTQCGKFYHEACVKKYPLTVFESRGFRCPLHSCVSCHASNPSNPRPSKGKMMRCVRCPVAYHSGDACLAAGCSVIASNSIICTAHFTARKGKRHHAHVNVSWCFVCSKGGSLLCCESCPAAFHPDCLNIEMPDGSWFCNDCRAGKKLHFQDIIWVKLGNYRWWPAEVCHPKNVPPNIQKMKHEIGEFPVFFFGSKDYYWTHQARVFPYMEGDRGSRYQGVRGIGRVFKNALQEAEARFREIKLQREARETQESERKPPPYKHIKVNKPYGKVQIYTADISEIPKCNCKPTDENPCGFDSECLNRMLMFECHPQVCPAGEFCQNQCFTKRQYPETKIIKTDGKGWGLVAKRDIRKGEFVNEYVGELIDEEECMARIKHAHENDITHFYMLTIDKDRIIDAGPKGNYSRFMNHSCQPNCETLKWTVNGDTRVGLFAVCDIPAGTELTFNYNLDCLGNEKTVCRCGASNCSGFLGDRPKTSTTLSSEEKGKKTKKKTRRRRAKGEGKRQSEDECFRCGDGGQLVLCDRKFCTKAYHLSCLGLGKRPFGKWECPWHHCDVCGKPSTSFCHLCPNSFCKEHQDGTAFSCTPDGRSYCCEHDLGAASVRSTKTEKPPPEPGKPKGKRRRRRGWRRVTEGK
Env fusion inh = inhibitors of HIV Env-mediated cell fusion; AID 651610; inhibition, % at 12.3 µM; HeLa-JRFL Env/CEM21 cell fusion, luciferase; 360,000 tested, 1.1% active;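 active = mean replicate inhibition score of at least 50 and every replicate individually at or above 50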;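 also: 0% = plate neutral controls and 100% = maraviroc near 300 nM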
MLL AF4-AF9 inh = blocks AF4 peptide binding to human AF9. P42568. AlphaScreen, biotin-AF4 peptide binding to FLAG-AF9. inhibition, % at 10 µM. 350,000 tested, 0.47% active. AID 651704;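 active = every replicate reaching a set inhibition limit, whatever the replicate mean, cut at about 25% in these data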;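 also: 0% = plate neutral control median and 100% = total signal loss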
INS-1E GSIS act = GLuc luminescence reporter in INS-1E cells, primary screen for activators of glucose-dependent secretion of insulin. INS-1E GLuc reporter insulin secretion, 2-3 h. activation, % at 16.6 µM. 370,000 tested, 0.61% active;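 active = lowest replicate activation of at least 40%, so every replicate reaches that level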;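 also: 0% = median of neutral control wells and 100% = median of IBMX positive control wells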
PGC1a acetyl inh = lowers PGC1a acetylation signal in U2OS cells; AlphaScreen anti-acetyl-lysine; with virally co-expressed GCN5 acetyltransferase; inhibition, % at 15.6 µM; 350,000 tested, 0.17% active; AID 651687;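 active = every replicate shows inhibition of at least 40%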;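 also: 0% = neutral control wells and 100% = positive control wells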
Starred values were filed as active, the others as inactive; i = inactive; u = inconclusive; x = not tested or not shown; [ ] = dose if it differs, or a comment.

SMILES	NSD2 HMT inh	Env fusion inh	MLL AF4-AF9 inh	INS-1E GSIS act	PGC1a acetyl inh
COc1ccccc1N1CCN(C(=O)CSc2nnc3n2C(C)(C)Cc2ccccc2-3)CC1	3	74*	x	-29	-1
COc1cc(CNCc2cccnc2)ccc1OCc1ccccc1	-4	-11	5	8	x
O=C(CNC(=O)c1ccc(Br)o1)NNC(=O)c1ccc(Cl)cc1	9	x	-1	4	2
O=C(c1ccc(Cl)cc1)C(CN1CCCC1)c1ccccc1 (stereo not given)	2	-412	7	-9	x
Cc1ccc2nc(-c3ccc(NC(=O)COC(=O)c4ccco4)cc3)sc2c1	-1	-126	x	91*	x
Cc1ccc(S(=O)(=O)N2C[C@@H]3[C@H]4CC[C@H](C4)[C@@H]3[C@@H](C)[C@@H]2c2cn(Cc3ccccc3)c3ncccc23)cc1	x	18	3	18	x
CC(C)n1c(N)c(C#N)c2ccc([N+](=O)[O-])cc2c1=O	0	15	-3	103*	8
Cc1ccc(-c2ccc3c(c2)O[C@@H](CN(C)C(=O)CN(C)C)[C@@H](C)CN([C@H](C)CO)S3(=O)=O)cc1	x	9[16.7 µM]	8	7	-6
COCCNC(=O)CN1CCN(C(c2ccccc2)c2ccccc2)CC1	x	x	2	7	4
Cc1ccc(S(=O)(=O)N(C)CC(=O)O/N=C(\N)c2ccccn2)cc1	1	x	x	x	-7
O=C1N(c2ccccc2)c2ccccc2C1(O)C(F)(F)F (stereo not given)	-3	12	-1	-3	-4
O=C(NCCc1ccc(Cl)cc1)C1CC(=O)N(CCc2ccccc2)C1 (stereo not given)	x	9	-7	-18	4
Cc1cc(-c2nn(-c3ccccc3F)cc2CN2CCN(c3ccncc3)CC2)c(C)s1	40	23	32*	60	x
CCCN(CC1CC1)c1cc2c(c3c1ccn3C)C1CCC2C1 (stereo not given)	x	x	48*	-13	-32
O=C(Nc1ccc(F)cc1)N1C[C@@H]2N[C@H](C1)C2c1ccc(/C=C/c2ccccc2)cc1 (stereo not given in full)	x	x	x	-17	-15
Cc1ccc(/C=C2/CNC/C(=C/c3ccc(C)cc3)C2=O)cc1	-2	66*	-1	9	74*
CO[C@H]1CN(C)C(=O)c2cc(NC(=O)C3CCOCC3)ccc2OC[C@H](C)N(Cc2nccs2)C[C@H]1C	x	74*	-2	-1	-5
COCCNC(=O)[C@@H]1CCCN1S(=O)(=O)c1cccc2cccnc12	x	9	-5	7	-4
CN1CCN(CCCNC(=O)c2ccc(/C=C3\Sc4ccccc4N(Cc4ccc(F)cc4)C3=O)cc2)CC1	7	8	22	76*	3
COc1cccc(/C=N/Nc2ccnc(=O)[nH]2)c1O	-1	65*	2	4	-14
O=C(NCC1CCN(C(=O)C(=O)c2cc3ccccc3o2)CC1)c1ccc2c(c1)OCO2	0	1	0	-13	x
Cc1ccc(-n2nc3c(c2NC(=O)C2CC2)CS(=O)(=O)C3)cc1	-5	-11	-11	57*	4
O=C(CCSc1ccccc1)NC1CCCCCC1	0	6	-1	-6	3
COc1ccc(-c2ccccc2[C@H]2[C@@H]3C=CC[C@@H](C)[C@@H]3C(=O)N2Cc2ccccc2)cc1	x	126*	0	4	-36
COCC(=O)N(C)C[C@@H]1Oc2cc(C#C[C@H](C)O)ccc2S(=O)(=O)N([C@@H](C)CO)C[C@@H]1C	x	-2[16.7 µM]	-2	8	0
SMILES	NSD2 HMT inh	Env fusion inh	MLL AF4-AF9 inh	INS-1E GSIS act	PGC1a acetyl inh
COc1ccc(CNCCC(c2ccc(OC(C)C)cc2)c2ccccc2OC)cc1 (stereo not given)	2	u	13	5	x
C[C@H](C(=O)N(C)C[C@@H]1OCc2ccccc2-c2ccccc2C(=O)N([C@@H](C)CO)C[C@H]1C)c1ccccc1	x	59*[16.7 µM]	-1	-9	-11
O=C(COC(=O)c1cc(S(=O)(=O)N2CCOCC2)ccc1O)NCc1ccc2c(c1)OCO2	-2	82*	0	7	x
c1ccc(COn2nnc3ccccc32)c(COn2nnc3ccccc32)c1	0	x	6	-24	-5
CCC(=O)Nc1ccc2c(c1)OC[C@H](C)N(C(=O)C1CCC1)C[C@@H](C)[C@H](OC)CN(C)C2=O	x	x	-1	-10	9
Cn1c2c(c3ccccc31)CCN1CCC[C@]21c1ccccc1	9	11	26*	-2	-13
CCC12C(=O)C(CC)(C(c3ccccc3)=C1c1ccccc1)[C@@H]1C(=O)N(c3ccccc3)C(=O)C12 (stereo not given in full)	1	x	x	-11	-16
Cc1c(F)cccc1NC(=O)CCCCCC1NC(=O)NC1C (stereo not given)	x	1	90*	-18	-5
Cc1ccc2nc(-c3ccc(SCC(=O)Nc4nnc(C)s4)nc3)[nH]c2c1	x	x	x	459*	x
COc1ccc(OC)c(C2C(C(C)=O)=C(O)C(=O)N2c2ccc(F)cc2)c1 (stereo not given)	x	-94	x	x	x
CN(C)C(=O)CSc1nc(SCC(=O)N(C)C)n(-c2ccccc2)n1	4	x	x	x	-1
c1csc(-c2nc(N3CCOCC3)c3ccccc3n2)c1	-12	31	-1	39	x
COc1ccccc1CCNCc1ccc(OC)c(OCc2ccccc2)c1	16	74*	x	-17	1
C=CCn1c2[n+](c3ccccc3c1=O)CCCCC2	2	11	0	1	x
Cc1ccc(COC(=O)c2cc(S(=O)(=O)N3CCCCC3)ccc2N2CCOCC2)cc1	-1	76*	-7	-5	x
COCc1cc(N2CCN(C(=O)OC(C)(C)C)C[C@H]2C)ccc1N1CCS(=O)(=O)CC1	x	59*	x	-22	x
N#Cc1cccnc1Nc1cccc(Cl)c1	-1	x	-1	59*	-6
CC(C)(C)S(=O)(=O)/C(C#N)=N/Nc1ccc(Cl)cc1	10	58*	1	-24	7
CCCCNC(=S)N1CCn2cccc2C1c1ccc(F)cc1 (stereo not given)	31	58*	6	9	-4
COc1ccc(CCNc2oc(-c3cccc4ccccc34)nc2P(=O)(OC)OC)cc1OC	-7	69*	5	11	10
CC(=O)Nc1nc(C)nc(-c2ccccc2OC(C)=O)n1	-2	x	5	45*	13
O=C(COc1ccc2c(c1)OCO2)Nc1ccccc1F	-3	-36	-3	-8	x
COc1cc(NCCCC(C)N)c2ncccc2c1 (stereo not given)	141*	x	x	x	-8
CCc1cc2c(NCc3ccco3)ncnc2s1	12	80*	x	x	-8
CNC[C@@H](Cc1ccccc1)NC[C@@H](CC1CCCCC1)NCCCc1ccccc1	x	103*	17	89*	-55
C[C@@H]1CN([C@H](C)CO)C(=O)Cc2cc(NC(=O)Nc3ccc4c(c3)OCO4)ccc2O[C@H]1CN(C)S(=O)(=O)c1cccs1	x	9[16.7 µM]	x	2	-1
O=C(O)C1CCN(C(=O)c2ccccc2Cl)CC1	0	-68	x	13	-5
COC(=O)CN(C(=S)Nc1ccc(F)cc1)C1CC(=O)N(c2ccccc2)C1=O (stereo not given)	-4	-5	x	-33	2
CC(C)CNS(=O)(=O)c1ccccc1C(=O)N1CCCCC1	-2	-73	x	x	0

Screening results: PubChem, Broad Institute
